Measurements reported in PubChem BioAssay AID1347416 (National Center for Advancing Translational Sciences (NCATS), 2020).
Out of some 4,100 compounds screened, about 1,600 (39%) were called active. About 25% were inconclusive and are not listed. Calls follow the shape of the dose curve; as a rule, active = well fitted inhibition curve with a large enough effect; inconclusive = small, poorly fitted or top-dose-only effect; inactive = no such curve, though single readings can be large or run the other way. The list shows a part of the results. Entries that show only a call come without a potency.

Assay: qHTS Validation assay for Inhibitors of Plasmodium falciparum Dd2 growth in vitro; also: nearly all actives have a fitted effect of over 70% in size
Details: P. falciparum Dd2 in RBCs, SYBR Green growth, 72 h; series mostly up to 28.7 µM
Procedure, shortened: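 P. falciparum Dd2-infected red blood cells (2.5% hematocrit, 0.3% parasitemia) grown 72 h at 37 °C under 5% O2 with compounds in a titration, 29 uM to 0.5 nM final. Growth read as SYBR Green-1 fluorescence after ~16 h lysis; artesunate 300 nM as positive control.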
Potency is read from the fitted curve at half-maximal effect.

Structure (SMILES)	Potency
CC1(C)C(=O)N(CC2CCOCC2)[C@H]2CN(Cc3ccccc3O)C[C@H]2[S+]1(=O)[O-]	inactive
O[C@@H]1CC(CNCc2cccc(Cl)c2)(COc2ccccc2)C[C@@H]1O (stereo partly drawn)	3.85 µM (active)
CCc1ccccc1CN1CCC(CO)(CN2CCCC2)CC1	inactive
O=C(NCc1ccccc1)N1CCC2(CC1)CC(N(C(=O)c1ccccc1)C1CC1)CCO2 (stereo not drawn)	inactive
O=C(Nc1ccccc1)c1cc2c(-c3ccccc3)nn(-c3ccccc3)c2s1	3.35 µM (active)
COc1cc(OC)c(C(=O)N2CCCC2)cc1OC	inactive
O=C1NC(=NC2CCCCC2)C2(CCN(Cc3ccccc3)C2)N1c1cc(F)cc(F)c1 (stereo not drawn)	4.22 µM (active)
Cc1cc(N(C)Cc2ccccc2)nc2cc(O)ccc12	2.37 µM (active)
CCn1nc(C)c(-c2cc(C(=O)NCCc3noc(-c4ccccc4)n3)no2)c1C	inactive
CN(CC1CCOC1)C(=O)Nc1ccc(Br)cc1 (stereo not drawn)	inactive
C=C(C)COc1ccc(-c2n[nH]c(C)c2-c2ccccc2)c(O)c1	4.73 µM (active)
COc1cccc(NC(=O)[C@@H]2C[C@H](c3cccc(C(F)(F)F)c3)N(Cc3cnn(C)c3)C2)c1	inactive
CN(C)CCNC(=O)c1cc(-c2ccccc2F)cc2c1OCCN2Cc1cccnc1	6.85 µM (active)
CC(OC(=O)CCc1cc(C(C)(C)C)c(O)c(C(C)(C)C)c1)C(=O)NC1CC1 (stereo not drawn)	4.73 µM (active)
CCC(C)c1ccc(N(C(=O)c2ccco2)C(C(=O)NC2CCCC2)c2cccnc2)cc1 (stereo not drawn)	6.68 µM (active)
CCCc1noc(-c2ccn3c(CNC(=O)c4cccc(Cl)c4)nnc3c2)n1	inactive
COc1ccc(CCNc2nc3cc(OC)c(OC)cc3c3nc(-c4ccccc4)nn23)cc1OC	2.37 µM (active)
O=C(Nc1nc(-c2ccccn2)cs1)c1ccc(F)c(S(=O)(=O)N2CCOCC2)c1	2.11 µM (active)
CN1C(=O)CC(C(=O)O)C12CCN(Cc1cccc(C(=O)O)n1)CC2 (stereo not drawn)	inactive
O=C(NC1CCCN(c2cc(-c3ccccc3)[nH]n2)C1)c1cc(F)ccc1F (stereo not drawn)	inactive

Structure (SMILES)	Potency
C=C(C)CSc1nc2sc3c(c2c(=O)n1C1CCCCC1)CCN(C)C3	2.37 µM (active)
CC(C)c1ccc(N2CC(C(=O)NCc3cncn3C3CC3)CC2=O)cc1 (stereo not drawn)	inactive
COc1cc2c(cc1OC)[C@H](C)N(C(=O)COc1ccccc1)CC2	inactive
O=C1Cc2cc(S(=O)(=O)N3CCN(c4cccc(Cl)c4)CC3)ccc2N1	inactive
c1ccc([C@H]2CN3CCSC3=N2)cc1	inactive
O=C(CCc1nc2ccccc2s1)N1CCC(c2nc(C3CCOCC3)no2)CC1	inactive
CCN1CCN(Cc2ccc(NC(=O)c3cc(NC(=O)c4nccnc4N)cc(OC)c3)cc2C(F)(F)F)CC1	4.73 µM (active)
Cc1nc(-c2c3n(c(=O)n(Cc4ccc(OC(F)(F)F)cc4)c2=O)CCCCC3)no1	inactive
Cc1nn(CCCC(=O)Nc2ccccc2C(F)(F)F)c(=O)c2nn(-c3ccccc3)c(C)c12	inactive
CCCNC(=O)Nc1ccc(OC2CCN(C(=O)CC)C2)nc1 (stereo not drawn)	inactive
O=C(NCCc1c[nH]c2ccccc12)c1cncc(Br)c1	inactive
O=C(CN1CCN(C(=O)c2ccco2)CC1)Nc1cc(C(F)(F)F)ccc1Cl	7.5 µM (active)
CCn1ccc2sc(C)c(C(=O)N3CCN(c4ccc(F)cc4)CC3)c2c1=O	inactive
CC(=O)N1CCc2cc(S(=O)(=O)CCC(=O)N3CCC(CCOc4ccccc4)C3)ccc21 (stereo not drawn)	inactive
CCCCc1ccc(NC(=O)CSC2=C(C#N)C(c3ccco3)C3=C(CCCC3=O)N2)cc1 (stereo not drawn)	inactive
Cc1nn(C(=O)CCCC(=O)N2CCCC2c2nc(C3CCOCC3)no2)c2ccccc12 (stereo not drawn)	inactive
Cc1[nH]n(-c2ccccc2)c(=O)c1/C=N/Nc1nncc(-c2ccccc2)n1	4.22 µM (active)
CCN1C(=O)C2CC3(CCN(C(=O)CCc4nc5ccccc5[nH]4)CC3)CN2C1=O (stereo not drawn)	inactive
COc1cccc(NC(=O)c2ccc3c(c2)NC(C)(CCCCN2CCOCC2)CO3)c1 (stereo not drawn)	inactive
CN1CCN(c2ccc(-c3cccc(N)c3)nn2)CC1	inactive

Structure (SMILES)	Potency
O=C(c1cnn2c(C(F)F)cc(-c3ccccc3)nc12)N1CCCCC1c1cccnc1 (stereo not drawn)	8.41 µM (active)
CN(C)c1ccc2ncc(Nc3ccc(Oc4ccccc4)cc3)n2n1	8.63 µM (active)
Cc1cc[n+](CC(=O)Nc2cccc(C)c2)cc1	inactive
CCCN(CC1CC1)C(=O)[C@@H]1COCC(=O)N1Cc1ccccc1	inactive
CCc1c(C)[nH]c2ccccc2c1=O	10.6 µM (active)
CC(=O)N1CCCc2cc(S(=O)(=O)N3CCCC(C(=O)Nc4ccc(C)c(C)c4)C3)ccc21 (stereo not drawn)	inactive
COc1cccc(C(=O)N2CCC(N3C[C@H](O)C[C@H]3C(=O)N3CCc4ccccc4C3)CC2)c1	8.41 µM (active)
O=C(NC1CC1)c1ccccc1OCC1CCCN(Cc2cccc3[nH]ccc23)C1 (stereo not drawn)	5.96 µM (active)
COc1cc(NC(=O)c2cc([N+](=O)[O-])ccc2NC(=O)CNC2CCCCC2C)cc(OC)c1 (stereo not drawn)	5.96 µM (active)
O=C1NC2(CCN(C(=O)c3ccc(C(F)(F)F)cc3)CC2)COc2ccccc21	8.41 µM (active)
CCOc1ccc2[nH]c3c(NCCN(C)C)ncnc3c2c1	16.8 µM (active)
Cc1cc(=O)n(CC(=O)Nc2ccc(C)c(F)c2)c(N2CCc3ccccc3C2)n1	inactive
Cc1ccc(C)c(N=Nc2nc3ccccc3n2C)c1	0.299 µM (active)
c1ccc2c(c1)CNC1(CCN(Cc3cccc4ccccc34)CC1)CO2	7.5 µM (active)
O=c1[nH]c(C2CCCN(Cc3ccc(F)cc3)C2)nn1-c1ccc(Cl)cc1 (stereo not drawn)	inactive
COc1cc(Cl)c(NC2=CC(=O)C(=O)c3ccccc32)c(OC)c1	1.68 µM (active)
CC(C)NC(=O)CSc1nnc(CNC(=O)OC(C)(C)C)n1C	inactive
CCC(=O)N1c2ccccc2CC1C(=O)NCc1ccccc1C (stereo not drawn)	inactive
